m5-HT2A agonist – agonists of mouse serotonin 5-HT2A receptor (HTR2A) | activation, % at 7.6 µM | CHO-K1 mHTR2A beta-arrestin complementation, luminescence; percent of 30 µM serotonin response | P35363 | 0.66% of 360,000 active;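 active = activation above a run cutoff, the mean activation of all tested compounds plus 3 SD, cut at about 14% in these data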;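 note: 0% = plate median of compound wells and 100% = 30 µM serotonin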
V-ATPase pH – alters yeast V-ATPase proton transport; AID 504577; S. cerevisiae, pHLuorin cytosolic pH fluorescence; response, % at 10 µM; 0.37% of 350,000 active; in the data active = response mostly above about 7.3%, no sharp cut-off; inactive = mostly below about 5.4%; note: actives read high
Granule exo inh – lytic granule exocytosis inhibition; inhibition, % at 10 µM; 0.66% of 360,000 active; TALL-104 LAMP-1 surface exposure, flow cytometry; cells stimulated with thapsigargin and PMA;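 active = inhibition above about 55%, limit read from the data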
MEX-5 binding – C. elegans MEX-5 TCR-2 RNA binding activity; Q9XUB2; MEX-5/FITC-TCR2 RNA binding, fluorescence polarization; stronger effect = lower value; activity score (negative = inhibition of binding), % at 10 µM; 0.38% of 300,000 active; AID 1832;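 active = inhibition past about -25% in most replicates, and total fluorescence under double the plate's negative control median, limit read from the data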;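 note: 0% = DMSO and -100% = 5 µM competing unlabeled TCR2 RNA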
VLA-4 inh – inhibition in a human VLA-4 binding assay. P13612. VLA-4 expressing cells, ligand binding flow cytometry. inhibition, % (about 7 µM as worked out from the volumes in the protocol). 0.2% of 330,000 active. AID 2557; in the data active = inhibition above about 50%
Target sequence (P13612 whole entry, looked up): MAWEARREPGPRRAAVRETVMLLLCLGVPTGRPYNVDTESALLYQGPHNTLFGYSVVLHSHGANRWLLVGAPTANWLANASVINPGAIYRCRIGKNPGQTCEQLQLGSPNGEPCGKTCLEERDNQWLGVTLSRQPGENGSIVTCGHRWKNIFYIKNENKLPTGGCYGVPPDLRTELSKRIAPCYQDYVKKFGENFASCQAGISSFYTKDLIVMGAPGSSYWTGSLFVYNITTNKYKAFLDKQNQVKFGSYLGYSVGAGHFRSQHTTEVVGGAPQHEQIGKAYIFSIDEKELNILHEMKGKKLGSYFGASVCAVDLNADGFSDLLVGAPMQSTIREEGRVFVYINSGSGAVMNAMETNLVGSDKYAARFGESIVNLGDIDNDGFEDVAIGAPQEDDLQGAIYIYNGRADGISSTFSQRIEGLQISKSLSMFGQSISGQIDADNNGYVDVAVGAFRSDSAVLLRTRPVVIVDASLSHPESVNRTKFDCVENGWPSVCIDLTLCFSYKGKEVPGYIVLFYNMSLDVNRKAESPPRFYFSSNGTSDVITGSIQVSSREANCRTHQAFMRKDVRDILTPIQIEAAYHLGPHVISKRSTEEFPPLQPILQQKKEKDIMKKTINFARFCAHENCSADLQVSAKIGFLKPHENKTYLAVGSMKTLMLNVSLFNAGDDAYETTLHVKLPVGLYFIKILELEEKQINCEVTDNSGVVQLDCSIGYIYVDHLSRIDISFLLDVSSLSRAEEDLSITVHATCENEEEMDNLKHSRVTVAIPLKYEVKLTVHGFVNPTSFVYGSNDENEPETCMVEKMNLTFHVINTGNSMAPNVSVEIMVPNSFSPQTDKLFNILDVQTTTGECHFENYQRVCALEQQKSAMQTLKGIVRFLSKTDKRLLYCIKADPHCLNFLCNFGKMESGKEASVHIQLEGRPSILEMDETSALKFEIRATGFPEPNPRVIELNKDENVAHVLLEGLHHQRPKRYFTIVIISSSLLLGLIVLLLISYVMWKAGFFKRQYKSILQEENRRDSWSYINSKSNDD
GASC-1 inh – blocks human GASC-1 demethylase activity; Q9H3R0; 0.069% of 330,000 active; inhibition, % at 2.35 µM; GST-JMJD2C(1-420) H3K9me3 demethylation, DELFIA europium;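 active = more than half of a compound's replicate wells show inhibition beyond 50%, single wells judged on their own value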;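 note: signal counts dimethyl H3K9 product captured on neutravidin plate; 0% = median of DMSO wells and 100% = 0.3 times that DMSO median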
VLA-4 mod pick – human VLA-4 allosteric modulation in cherry picked compounds. shares compounds with VLA-4 inh. U937 cells, HUTS-21 LIBS mAb binding, flow cytometry; LDV ligand present at threefold Kd. inhibition, % at 6.7 µM. 2% of 1,300 active. AID 2813; in the data active = inhibition above about 40%;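 note: 0% = ligand without compound and 100% = no ligand background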
An asterisk follows results filed as active; nt = no result shown. Hits are enriched below; roughly 2.2% of the tested compounds scored in any of these assays.

SMILES	m5-HT2A agonist	V-ATPase pH	Granule exo inh	MEX-5 binding	VLA-4 inh	GASC-1 inh	VLA-4 mod pick
CC1CCC(NC(=O)N(CCCl)N=O)CC1 (centres undefined)	-2	-3	2	2	65*	-26	0
CC(C)NC(=O)C(=O)NC1CCCCCC1	-1	2	-3	-3	-1	-10	nt
CC(C)c1cc(C(C)C)n2nc(N)nc2n1	5	-1	-1	-2	22	-8	nt
CCN(C[C@H]1N[C@@](Cc2ccccc2)(C(=O)OC)[C@H]2C(=O)N(Cc3ccccc3)C(=O)[C@@H]12)S(=O)(=O)c1ccc(OC(F)(F)F)cc1	1	1	-4	nt	-9	-8	-1
COc1ccc(/C=N\NC(=O)CCN2CCN(c3ccccc3)CC2)cc1OC	10	-4	-1	-1	1	-4	nt
CCc1cccc(NC(=O)c2ccc3c(=O)n4c(nc3c2)CCCCC4)c1	5	3	-2	0	-173	-1	nt
O=C(NC1CCCCC1)c1ccc(S(=O)(=O)NCc2ccco2)cc1	-6	0	2	1	52*	2	4
Nc1cc(C(=O)OCC(=O)NCCC2=CCCCC2)ccc1Cl	-5	-1	-3	nt	-19	-1	5
COc1cc2c(cc1NC(=O)C(Cl)Cl)-c1ccc(NC(=O)C(Cl)Cl)cc1C2	4	-1	5	nt	nt	nt	nt
C/C(=N\NC(=O)CSCc1cccc(Br)c1)c1ccc([N+](=O)[O-])cc1	0	3	-2	2	51*	3	7
Cc1ccc(S(=O)(=O)CCC(=O)OCc2ccc(S(=O)(=O)C(C)C)cc2)cc1	2	3	-7	-2	51*	-3	3
O=C(CC[C@H]1O[C@@H](n2ccc(=O)[nH]c2=O)[C@H](O)[C@@H]1O)NCC(c1ccccc1)c1ccccc1	-2	nt	4	nt	nt	nt	nt
COc1ccc(-c2cc(C(=O)N/N=C(\C)c3ccco3)c3ccccc3n2)c(OC)c1	-1	-3	-1	-32*	3	-4	nt
O=C(O)c1ccc(/C=C/C(=O)c2ccc3c(c2)OCCCO3)cc1	-5	-1	-9	-1	-1	-13	nt
CSCC[C@H](N)C(=O)N1CCC(C(=O)N[C@@H](C)C(=O)NCc2ccc(F)cc2)CC1	6	4	-1	2	12	7	nt
OC(Cc1cccnc1)c1ccccc1 (centres undefined)	-1	0	-2	nt	nt	nt	nt
O=C(N/N=C/c1oc(O)c2ccccc12)c1ccccc1O	3	1	6	-34*	3	4	nt
COc1cc(/C=N\Nc2cc(=O)n(C)c(=O)n2C)ccc1O	-1	-1	0	1	-8	-11	nt
Cc1cc(C)cc(NS(=O)(=O)c2ccc3c(c2)C(C)(C)C(=O)N3C)c1	6	2	1	2	20	0	nt
CC(CN1CCOCC1)OC(=O)CCc1ccccc1 (centres undefined)	2	3	-3	-1	-12	-5	nt
Cc1c(C)c(C)c(S(=O)(=O)NCCC(=O)N2CCN(Cc3ccc(C#N)cc3)CC2)c(C)c1C	2	5	2	nt	5	3	nt
COc1ccc(OCCCC(=O)Nc2ccc(S(=O)(=O)N3CCOCC3)cc2)cc1	14	1	4	nt	-1	-1	nt
O=C(O)c1cc(O)ccc1NC(=O)C(c1ccccc1)c1ccccc1	-8	-3	1	-4	22	19	0
O=[N+]([O-])c1cc(-c2ccc(/C=N\n3cnnc3)o2)cc([N+](=O)[O-])c1	-1	0	-1	-3	-4	7	nt
NS(=O)(=O)c1ccc(NC(=O)Nc2ccccc2)cc1	-6	-4	-4	0	3	7	-1
SMILES	m5-HT2A agonist	V-ATPase pH	Granule exo inh	MEX-5 binding	VLA-4 inh	GASC-1 inh	VLA-4 mod pick
COc1cc(/C=C2\SC(N)=NC2=O)ccc1OCC(=O)Nc1ccccc1C	-5	2	2	nt	7	10	nt
Cc1cccc(NC(=O)COc2ccccc2C(=O)NC(C)c2ccccc2)c1 (centres undefined)	0	-1	2	2	-4	-14	nt
O=C1NC(=S)S/C1=C/c1ccc(OC(=O)c2ccco2)cc1	6	4	79*	2	-6	-1	nt
Cc1ccc(S(=O)(=O)NCCNc2ccc(Br)c(C)c2)cc1	-2	6	7	nt	-9	1	nt
CC1=CC(c2ccccc2)=Nc2ccc(C)cc2N1	1	3	-2	1	66*	5	0
CCOC(=O)c1c(N2C(=O)C=CC2=O)sc(C)c1C	1	4	18	0	50*	-4	32
Cc1[nH]n(-c2ccccc2)c(=O)c1N=Nc1ccccc1O	-13	0	-3	5	nt	16	nt
O=C(O)CCC(=O)NN1C(=O)c2ccccc2NC1c1ccc(F)cc1 (centres undefined)	2	5	-3	-2	15	4	nt
CCC(=O)c1cn(CC(=O)Nc2ccc(C)cc2C)c2ccccc12	9	5	-2	-1	-1	-4	0
CCOC(=O)C[C@H]1c2cc(F)ccc2S(=O)(=O)N1C1CCCC1	1	-2	17	-1	14	-18	nt
Cc1nc2ccccc2c2oc(C(=O)Nc3ccc(C(C)C)cc3)cc12	0	4	10	1	12	11	nt
COc1ccc(C=NNc2ccc(S(=O)(=O)Nc3ccccc3C(=O)O)cc2[N+](=O)[O-])c(OC)c1	-7	1	3	nt	10	26	nt
CC1CC(C(=O)Nc2ccccc2)C(=O)O1 (centres undefined)	3	0	-16	4	2	-4	nt
CCN(C(=O)CN1C(=O)NC2(CCc3ccccc32)C1=O)C1CCS(=O)(=O)C1 (centres undefined)	-8	2	-3	nt	6	-1	nt
CN1C(=O)C(C)(C)c2cc(S(=O)(=O)NCc3ccc(Cl)cc3)ccc21	-2	-4	2	1	0	-3	0
Cc1nc2nc(SCC(=O)c3cccc([N+](=O)[O-])c3)[nH]c2cc1Br	-2	-2	6	-2	44	-8	-9
COc1ccc(-c2sc3ccccc3c2-c2ccc(OCCN3CCCCC3)cc2)cc1	0	3	34	nt	6	0	7
N#Cc1ccccc1Cn1cc(/C=C/[N+](=O)[O-])c2ccccc21	0	1	61*	-1	42	1	31
CCOCCCNC(=O)/C(C#N)=C/c1cc(Br)c(O)c(Br)c1	0	-1	8	2	nt	-7	22
Cc1cc(C)n(-c2nnc(C)n2/N=C/c2ccccc2O)n1	7	1	-2	1	21	9	nt
O=C1CN(S(=O)(=O)c2cc(Br)ccc2Br)CCN1	0	1	0	nt	-6	-7	nt
